# Rab9 prom act: activates the Rab9 promoter. Potency, µM (titrated, usually from 9.22 µM), without a hit: at the highest dose activation, negative = inhibition, usual class: activators. Huh7 Rab9 promoter-luciferase reporter, luminescence, 24 h. actives 2.8% (n = 320,000); note: % of control where 0% means no effect; nearly all actives have a fitted effect of over 60% in size
#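 Rab9 promoter-driven luciferase in stably transfected Huh7 cells; 1500 cells/well rested 2 h, exposed to compound in DMSO for 24 h at 37 °C, 5% CO2. Luminescence read 10 min after adding luciferase reagent at ambient temperature.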
# SMN2 splice enh: increases expression of the SMN2 splice variant; HEK293 SMN2-luciferase splicing reporter, luminescence, 30-36 h; Potency, µM (titrated, usually from 46.1 µM), inactives show top-dose activity change, positive = activation, actives largely listed as activators; actives 2.8% (n = 210,000); AID 1458; note: % of control where 0% means no effect; nearly all actives have a fitted effect of over 55% in size
#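 qHTS luciferase splicing reporter: luminescence rises when SMN2 exon 7 is included in transfected HEK293 cells. Compound exposure lasted 30-36 h at 37C, with 4.5 mM final sodium butyrate as control, followed by a ONE-Glo read.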
# ELG1 genotox: genotoxicity induction in ELG1-luciferase HEK293T cells | HEK293T ELG1-luciferase reporter, luminescence, 16 h | Potency, µM (doses to about 46 µM), inactives show top-dose activity change, positive = activation, hits mostly activators | actives 1.3% (n = 330,000); note: % of control where 0% means no effect; nearly all actives have a fitted effect of over 60% in size
#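 Reporter readout depends on ELG1 protein level, which increases with genetic stress. After 16 hr compound exposure at 37 °C, luciferase activity was quantified using ONE-Glo.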
# KinaseGlo FLuc: counter-screen: inhibitors of Kinase-Glo firefly luciferase | actives 0.28% (n = 200,000) | Kinase-Glo luciferase, ATP luminescence, 8 min | Potency, µM (titrated, usually from 38.3 µM), for the others: at the top dose activity change, negative = inhibition, actives largely listed as inhibitors | AID 1379; note: % is set by controls: 0 for no effect and ±100 for the full control effect; nearly all actives have a fitted effect of over 60% in size
#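 Compound is pinned into ATP-containing buffer (10 uM ATP, imidazole pH 7.2, 7 mM MgCl2). Kinase-Glo luciferase reagent is then added. Light output is recorded following an 8-min room-temperature incubation.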
# NPC1 promoter act: NPC1 promoter activation; Huh7 NPC1 promoter luciferase reporter, 24 h; Potency, µM (top dose mostly 9.22 µM), for inactives: top-dose activation, usual class: activators; actives 2.4% (n = 320,000); note: % of control where 0% means no effect; nearly all actives have a fitted effect of over 60% in size
#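 NPC1 promoter–luciferase Huh7 cells; 24 h compound; luminescence.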
# FLuc modulator: firefly luciferase modulation, counter-screen for miR-21 project; P08659; purified FLuc, Km substrates, luminescence inhibition; Potency, µM (top dose mostly 57.5 µM), inactives show top-dose activity change, negative = inhibition, hits mostly inhibitors; actives 6.9% (n = 360,000);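 note: plate controls were vehicle for no effect and reference inhibitor for full effect; nearly all actives have a fitted effect of over 55% in size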
# Target sequence (P08659 whole entry, looked up): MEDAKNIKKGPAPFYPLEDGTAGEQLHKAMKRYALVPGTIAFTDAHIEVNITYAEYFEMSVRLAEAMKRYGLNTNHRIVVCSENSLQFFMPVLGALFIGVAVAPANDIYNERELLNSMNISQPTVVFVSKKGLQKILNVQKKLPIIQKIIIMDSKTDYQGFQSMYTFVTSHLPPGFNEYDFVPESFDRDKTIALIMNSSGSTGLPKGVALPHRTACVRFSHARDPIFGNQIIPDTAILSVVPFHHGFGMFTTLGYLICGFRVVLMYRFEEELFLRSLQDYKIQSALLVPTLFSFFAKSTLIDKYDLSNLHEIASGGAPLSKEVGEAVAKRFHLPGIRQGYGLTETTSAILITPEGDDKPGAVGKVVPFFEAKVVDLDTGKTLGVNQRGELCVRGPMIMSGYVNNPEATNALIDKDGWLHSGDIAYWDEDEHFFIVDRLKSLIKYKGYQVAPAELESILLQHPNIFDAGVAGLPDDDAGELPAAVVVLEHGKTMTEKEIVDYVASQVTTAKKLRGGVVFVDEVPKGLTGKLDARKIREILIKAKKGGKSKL
#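 Biochemical qHTS of compounds, final roughly 60 µM downward over six points, against 10 nM purified firefly luciferase using Km concentrations of substrates (10 uM D-luciferin, 10 uM ATP) in Tris acetate pH 7.5 buffer; luminescence output.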
# Starred values were filed as active, the others as inactive; ? = inconclusive; · = not tested or not shown; [ ] = dose if it differs, or a comment. Shown are actives, neighbours in structure and some others; about 7.3% of the full set was active somewhere. Calls come from the whole dose curve; as a rule, active = well fitted curve in the direction sought with a large enough effect; inconclusive = small, poorly fitted or top-dose-only effect, or another doubt; inactive = no such curve, though single readings can be large; an effect the other way counts as inactive or inconclusive. Potency is the fitted concentration of half-maximal effect.
SMILES,Rab9 prom act,SMN2 splice enh,ELG1 genotox,KinaseGlo FLuc,NPC1 promoter act,FLuc modulator
COc1ccc(-c2nc3ccccc3n2OCC(=O)O)cc1,19%,·,?,-27%,9%,3µM*
Cc1nc(-c2ccc(NC(=O)CC(C)C)cc2)cs1,3.2µM*,11µM*,?,-11%,2.8µM*,7.6µM*
Oc1ccc(-c2csc(Nc3cccc4ccccc34)n2)cc1O,6%,·,4%,·,-7%,?
Oc1ccc(-c2csc(Nc3ncccn3)n2)cc1O,-2%,?,?,-1%,22%,8.5µM*
O=[N+]([O-])c1ccccc1N/N=C\c1ccccc1F,2.8µM*,·,5.8µM*,·,?,?
CC(C)C(=O)Nc1cccc(-c2cnc3ccccc3n2)c1,?,-7%,?,7%,?,15µM*
O=C(NCCCn1ccnc1)/C(=C/c1ccc(Cl)cc1)NC(=O)c1ccccc1,1%,·,-4%,·,-3%,1%
COc1ccc(-n2nnnc2C2CCN(S(=O)(=O)c3ccc(NC(C)=O)cc3)CC2)cc1,·,-20%,·,·,·,1%
Cc1ccc(C(=O)COC(=O)c2cccc(NC(=O)c3ccc(Cl)cc3Cl)c2)cc1,·,?,·,·,·,0.85µM*
C=CCSc1nnc(-c2cc3c(s2)-c2ccccc2CC3)o1,?,?,8%,0%,0%,12µM*
CCN(CC)S(=O)(=O)c1ccc(C)c(NC(=O)COC(=O)CNC(=O)c2ccc(C(C)(C)C)cc2)c1,0%,17%,1%,0%,-1%,0.54µM*
O=C(COC(=O)c1ccco1)NCc1ccccc1Cl,1%,0%,4%,-1%,7%,27µM*
CCN(CC)c1ccc(-c2nc3cnccc3n2C)cc1,4µM*,?,?,-5%,4µM*,4.8µM*
O=C(Nc1ccc(Cl)c(Cl)c1)c1ccc2c(c1)OCO2,0.56µM*,·,4.6µM*,·,0.79µM*,1.5µM*
CN(C)c1ccc(-c2nnn(CC(=O)Nc3ccccc3N3CCOCC3)n2)cc1,9%,-12%,-2%,-3%,30%,27µM*
CCOC(=O)C(/C=C(\C#N)C(=O)OCC)=C(/N)N1CCN(c2ccccc2)CC1,-1%,1%,2%,-3%,-1%,4%
COc1ccc(Cc2nc(-c3ccccn3)no2)cc1,?,?,18%,-3%,3.5µM*,?
Cc1ccc(O)c(-c2cc(-c3cccc(Br)c3)n[nH]2)c1,4.5µM*,·,23µM*,-2%,?,12µM*
CCCCc1ccc(C(=O)N/C(=C\c2ccc(C)cc2)C(=O)NC2CCCCC2)cc1,·,21%,·,·,·,-1%
Cc1ccc(N/C=C/C(=O)c2ccccc2)cc1Br,3.2µM*,·,?,·,4µM*,0.6µM*
CCC(=O)Nc1cc(C(=O)OCC(=O)c2ccccc2)ccc1C,?,·,?,-2%,?,12µM*
CCC1=C2CC[C@H]3C(=O)N(c4ccccc4)C(=O)[C@H]3[C@H]2[C@@]2(C)C(=O)N(CC(=O)OC)C(=O)N2C1=O,·,-3%,·,-6%,·,·
COc1ccc2c(c1)c1c(c(=O)n(Cc3ccccc3)c(=O)n1CC(=O)Nc1ccccc1OC)n2C,·,·,·,·,·,-4%
Cn1cnc2c(ncn2[C@@H]2O[C@H](CO)[C@@H](O)[C@H]2O)c1=N,·,10%,·,·,·,·
Cc1noc(C)c1COc1ccc(C(=O)Nc2ncccc2O)cc1,14%,·,?,·,6%,0%
SMILES,Rab9 prom act,SMN2 splice enh,ELG1 genotox,KinaseGlo FLuc,NPC1 promoter act,FLuc modulator
CCOc1ccc2cc(C3CC(c4ccco4)=NN3S(C)(=O)=O)c(Cl)nc2c1 (centres undefined),-3%,·,-5%,·,-3%,-9%
Cc1ccc(N/C=C/C(=O)c2sc(-c3ccccc3)nc2C)cc1,2%,-12%,-4%,-1%,-2%,6µM*
CC(C)c1ccc(C(=O)Nc2ccc(CN3CCOCC3)cc2)cc1,-5%,·,10%,·,-3%,11µM*
Cc1ccc(OCCCSc2n[nH]c(N)n2)cc1,5%,·,12%,5%,-2%,?
O=C(Nc1ccc(Cl)cc1Cl)c1ccc(Br)o1,?,·,?,·,2.2µM*,13µM*
CCOc1ccccc1NC(=S)NC(=O)c1ccco1,3%,·,1%,·,0%,?
COc1ccc(C=Nc2ccc3[nH]ncc3c2)c(O)c1,-1%,-8%,-8%,-3%,5%,6.7µM*
CCCCCSc1nc2sc3c(c2c(=O)n1-c1ccccc1)CCN(C(C)=O)C3,·,-9%,·,·,·,-15%
CCOc1ccc(Nc2nc(Cc3nnc(SCC(N)=O)o3)cs2)cc1,-1%,-13%,5%,0%,-2%,15µM*
Cc1cc(Cl)ccc1OCC(=O)N(Cc1ccc(N(C)C)cc1)CC1CCCO1 (centres undefined),·,5%,·,·,·,-18%
COc1ccc2nc(NC(=O)CCNC(=O)c3ccccc3Cl)sc2c1,30%,16µM*,10%,-1%,16%,19µM*
COc1ccc(NC(=O)c2cc(-c3ccco3)on2)cc1,18%,?,-6%,10%,-1%,?
COc1ccc2cc(C(C)=O)c(=O)oc2c1,-5%,5%,1%,-4%,-2%,-3%
O=C1c2ccccc2C(=O)N1Cc1nc(-c2ccccn2)no1,·,-13%,·,1%,·,-15%
COc1ccc(CNC(=O)Nc2cn(CC(C)C)c(=O)c3ccccc23)cc1,·,·,·,·,·,0%
Cc1cc(C(=O)Nc2ccc(Cl)cc2)n(-c2ccccc2)n1,1%,·,5%,·,1%,-20%
O=c1[nH]ncc(N/N=C/c2ccccc2)c1Cl,-8%,-2%,?,-4%,-1%,2%
O=C(CN1C(=O)c2ccccc2S1(=O)=O)c1ccccc1,?,1%,0%,0%,?,0.6µM*
O=C(O)c1cccc(NC(=O)c2cc3cc(Br)cc(Br)c3oc2=O)c1,·,-4%,·,·,·,12µM*
COCCCNC(=S)NNC(=O)c1cc(C2CC2)nc2ccccc12,-4%,·,2%,·,-1%,12µM*
CC(=O)N/C(N)=N/c1nc2cc(C)ccc2o1,0.79µM*,·,9.2µM*,·,1.4µM*,5.4µM*
C/C(=N\Nc1nc2ccccc2s1)c1ccc2c(c1)OCO2,?,18µM*,?,-3%,27%,9.5µM*
O=C1Nc2ccccc2/C1=C/C(=O)c1cccs1,15%,?,-6%,13%,-3%,15µM*
c1csc(-c2nc3ccccc3s2)c1,3.5µM*,·,?,·,2.5µM*,2.7µM*
CC(C)C1Oc2ccccc2N(CC(=O)N2CCOCC2)C1=O (centres undefined),4%,·,5%,·,-2%,0%

# From PubChem BioAssay
